Records with an inconclusive call do not appear. The source made the active and inactive calls. Rule for the calls, unless noted: active = hit-call score of the fitted dose curve at least 0.9, where 1 is the maximum; inactive = score below 0.9.
System: not listed separately
Assay: CCTE_Harrill_HTTr_CellCount_MCF7: CCTE's Cell Proliferation Assessment for the High-Throughput Transcriptomics (HTTr) Platform, Harrill Lab (AID 2284012; active = hit-call score of the fitted dose curve at least 0.9, where 1 is the maximum;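 note: count of Hoechst-stained nuclei per well by high-content imaging in MCF-7 cells; cells exposed to compound for six hours; intended direction is loss of nuclei count meaning fewer cells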)
Method in brief: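 For this full-screen endpoint, MCF-7 cultures received eight compound dilutions for six hours. Well nuclei counts from Hoechst imaging were analyzed relative to DMSO.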

Compound	outcome
O=P1(N(CCCl)CCCl)NCCCO1 (stereo not given)	inactive
CCOP(=S)(OCC)SCSCC	inactive
CCCCOCC1CO1 (stereo not given)	inactive
CCOS(=O)(=O)OCC	inactive
CCCCC(CC)COC(=O)c1c(Br)c(Br)c(Br)c(Br)c1C(=O)OCC(CC)CCCC (stereo not given)	inactive
c1cc2c3c(cccc3c1)CC2	inactive
CCCN(CCC)c1c([N+](=O)[O-])cc(C(C)C)cc1[N+](=O)[O-]	inactive
O=C(O)CF	inactive
CC(C)(C)OOC(C)(C)C	inactive
Cc1cccc(N)c1	inactive

System: not listed separately
Assay: CCTE_Shafer_MEA_acute_burst_number: CCTE's Neural Acute Assay for Single-Electrode Bursts, Shafer Lab (AID 2284013)
Method in brief: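 Primary rat cortical neurons on 16-electrode MEA wells, DIV 13 or 15, exposed to compound (0.03-40 uM; ≥3 wells); 40-min recordings at 37 C before and after treatment. Burst count expressed as percent change from baseline, DMSO as negative control.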

Compound	AC50	outcome
CCC(C)(C)c1ccc(O)cc1	0.283 µM (active)	
COCCOCCO		inactive
COP(=O)(CCC(=O)NCO)OC		inactive
CC(C)(C)c1ccccc1OP(=O)(Oc1ccccc1)Oc1ccccc1	1.23 µM (active)	

System: not listed separately
Assay: CCTE_Shafer_MEA_acute_per_burst_spike_number_mean: CCTE's Neural Acute Assay for Average Number of Spikes Per Burst, Shafer Lab (AID 2284015);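 note: hits are decreases in mean spikes per burst versus baseline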
Method in brief: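 Read-out: percent change in mean spikes per burst, each well's post-exposure 40-min recording versus its own 40-min baseline. Rat cortical cultures, DIV 13 or 15, compounds 0.03-40 uM; DMSO is negative control, loss-of-signal fitting.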

Compound	outcome	AC50
CCC(C)(C)c1ccc(O)cc1	inactive	
COCCOCCO	inactive	
COP(=O)(CCC(=O)NCO)OC		0.145 µM (active)
CC(C)(C)c1ccccc1OP(=O)(Oc1ccccc1)Oc1ccccc1		7.23 µM (active)

System: not listed separately
Assay: CCTE_Shafer_MEA_acute_interburst_interval_mean: CCTE's Neural Acute Assay for Mean Interburst Interval, Shafer Lab (AID 2284016);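 note: percent change of mean interburst interval versus each well's own pre-dose baseline; curves fitted for decrease in interburst interval relative to DMSO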
Method in brief: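 Rat cortical cultures, DIV 13/15; 20 min equilibration, 40 min baseline, compound 0.03-40 uM, 40 min re-recording, 37 C. Spikes detected at 8x rms noise (300-5000 Hz band-pass). Endpoint: % change in interburst interval, fitted in loss direction vs DMSO.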

Compound	AC50	outcome
CCC(C)(C)c1ccc(O)cc1	0.0877 µM (active)	
COCCOCCO		inactive
COP(=O)(CCC(=O)NCO)OC		inactive
CC(C)(C)c1ccccc1OP(=O)(Oc1ccccc1)Oc1ccccc1		inactive

System: not listed separately
Assay: CCTE_Shafer_MEA_acute_burst_percentage_mean: CCTE's Neural Acute Assay for Percentage of Spikes in a Burst, Shafer Lab (AID 2284017);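 for AC50: curve fitted for loss of signal so potency reflects decreased burst percentage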
Method in brief: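 Rat cortical cultures, DIV 13/15, 37 C. Spikes detected at 8x rms noise (300-5000 Hz band-pass). Burst spikes/total spikes averaged across electrodes per well; % change post- vs pre-treatment (40 min each), loss-of-signal fit vs DMSO.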

Compound	AC50	outcome
CCC(C)(C)c1ccc(O)cc1	9.06 µM (active)	
COCCOCCO		inactive
COP(=O)(CCC(=O)NCO)OC		inactive
CC(C)(C)c1ccccc1OP(=O)(Oc1ccccc1)Oc1ccccc1	6.79 µM (active)	

System: not listed separately
Assay: CCTE_Shafer_MEA_acute_burst_percentage_std: CCTE's Neural Acute Assay for Standard Deviation of Burst Percentage, Shafer Lab (AID 2284018);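 note: fitted in the negative direction so actives lower burst percentage SD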
Method in brief: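 Value is percent change from baseline in the across-electrode SD of spikes-in-bursts percentage, wells with >/= 10 active electrodes. Acute 40-min exposure to 0.03-40 uM on DIV 13 or 15 rat cortical cultures, recorded at 37 C after 40-min baseline.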

Compound	outcome	AC50
CCC(C)(C)c1ccc(O)cc1	inactive	
COCCOCCO	inactive	
COP(=O)(CCC(=O)NCO)OC	inactive	
CC(C)(C)c1ccccc1OP(=O)(Oc1ccccc1)Oc1ccccc1		5 µM (active)

System: not listed separately
Assay: CCTE_Shafer_MEA_acute_per_network_burst_spike_number_std: CCTE's Neural Acute Assay for Standard Deviation of Number of Spikes in a Network Burst, Shafer Lab (AID 2284020);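 note: fitted for decrease in spike-number SD versus DMSO so actives lower it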
Method in brief: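 Endpoint: percent change from 40 min baseline in standard deviation of spikes per network burst, after 40 min compound exposure (0.03-40 uM, 37 C). Cortical rat neurons on MEA at DIV 13 or 15; spikes detected at 8x rms noise, 300-5000 Hz band-pass.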

Compound	AC50	outcome
CCC(C)(C)c1ccc(O)cc1	8.27 µM (active)	
COCCOCCO		inactive
COP(=O)(CCC(=O)NCO)OC		inactive
CC(C)(C)c1ccccc1OP(=O)(Oc1ccccc1)Oc1ccccc1	5 µM (active)	

System: not listed separately
Assay: CCTE_Shafer_MEA_acute_per_network_burst_electrodes_number_mean: CCTE's Neural Acute Assay for Mean Number of Electrodes in a Network Burst, Shafer Lab (AID 2284021);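 note: curves fitted for decreases only so hits reduce electrodes per burst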
Method in brief: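 Rat primary cortical neurons on 48-well MEAs, DIV 13 or 15, were treated at 0.03-40 uM. Spikes were detected at 8x rms noise and recorded at 37 C. The mean electrodes per network burst in a 40 min exposure recording was expressed as percent change from a 40 min baseline.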

Compound	outcome	AC50
COCCOCCO	inactive	
COP(=O)(CCC(=O)NCO)OC	inactive	
CC(C)(C)c1ccccc1OP(=O)(Oc1ccccc1)Oc1ccccc1		5 µM (active)

System: not listed separately
Assay: CCTE_Shafer_MEA_acute_network_burst_percentage: CCTE's Neural Acute Assay for Percentage of Network Bursts, Shafer Lab (AID 2284022);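 note: curves fitted for loss so actives lower network burst percentage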
Method in brief: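 Rat primary cortical neuron networks on 48-well MEA plates, DIV 13 or 15, treated acutely with compound (0.03-40 uM, at least three wells). Percent of spikes within network bursts compared between 40-min recordings before and during exposure at 37 C, expressed as percent change.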

Compound	outcome	AC50
CCC(C)(C)c1ccc(O)cc1	inactive	
COCCOCCO	inactive	
COP(=O)(CCC(=O)NCO)OC	inactive	
CC(C)(C)c1ccccc1OP(=O)(Oc1ccccc1)Oc1ccccc1		7.61 µM (active)

System: not listed separately
Assay: CCTE_Shafer_MEA_acute_cross_correlation_area: CCTE's Neural Acute Assay for Area of Cross Correlation, Shafer Lab (AID 2284024);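 note: curves fitted for loss of cross-correlation area so actives lower synchrony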
Method in brief: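 Rat primary cortical neurons on 48-well MEA, DIV 13 or 15; compounds 0.03-40 uM. Baseline and post-exposure 40 min recordings at 37 C; percent change in area under pooled inter-electrode cross-correlation near zero lag, relative to DMSO.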

Compound	outcome
CCC(C)(C)c1ccc(O)cc1	inactive
COCCOCCO	inactive
COP(=O)(CCC(=O)NCO)OC	inactive
CC(C)(C)c1ccccc1OP(=O)(Oc1ccccc1)Oc1ccccc1	inactive

System: not listed separately
Assay: CCTE_Shafer_MEA_acute_cross_correlation_HWHM: CCTE's Neural Acute Assay for Cross Correlation at Half Width at Half Maximum, Shafer Lab (AID 2284026);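 note: percent change per well from pre-dose baseline in spike cross-correlogram half width; hits are a decrease in cross-correlogram half width relative to DMSO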;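 for outcome: spontaneous network firing of rat primary cortical neurons on multiwell microelectrode arrays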
Method in brief: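 Rat primary cortical neurons on 48-well MEA plates; 40-min baseline and 40-min post-exposure recordings at 37 C on DIV 13 or 15, compounds 0.03-40 uM. Spikes detected at 8x rms noise; percent change in cross-correlogram HWHM per well vs baseline.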

Compound	AC50	outcome
CCC(C)(C)c1ccc(O)cc1	9.35 µM (active)	
COCCOCCO		inactive
COP(=O)(CCC(=O)NCO)OC		inactive
CC(C)(C)c1ccccc1OP(=O)(Oc1ccccc1)Oc1ccccc1	8.14 µM (active)	

System: not listed separately
Assay: CCTE_Shafer_MEA_acute_synchrony_index: CCTE's Neural Acute Assay for Synchrony, Shafer Lab (AID 2284027);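 note: network synchrony index of spontaneous spiking in primary rat cortical neurons on MEAs; fitted for loss of signal so actives lower synchrony relative to DMSO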
Method in brief: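 Acute exposure of rat primary cortical neurons (DIV 13 or 15) at 0.03-40 uM. Synchrony index, 40 min before vs after, as % change relative to DMSO control.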

Compound	AC50	outcome
CCC(C)(C)c1ccc(O)cc1	8.24 µM (active)	
COCCOCCO		inactive
COP(=O)(CCC(=O)NCO)OC		inactive
CC(C)(C)c1ccccc1OP(=O)(Oc1ccccc1)Oc1ccccc1	6.97 µM (active)	

Target: Estrogen receptor (Homo sapiens) (UniProt P03372)
Assay: CCTE_Deisenroth_AIME_384WELL_LUC_Active: CCTE's 384-well Estrogen Receptor Transactivation Assay with AIME metabolic competence (ERTA luciferase; metabolism positive), Deisenroth Lab (AID 2284030; active = hit-call score of the fitted dose curve at least 0.9, where 1 is the maximum)
Method in brief: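 Chemicals (10-point, 0.002-200 uM) were first incubated 2 hours with alginate-immobilized induced male Sprague Dawley rat liver S9. The conditioned medium was then applied to VM7Luc4E2 cells for 24 hours, with ER luciferase induction read by luminescence relative to 17beta-estradiol.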

Chain of Estrogen receptor (Homo sapiens) (P03372 whole entry, looked up): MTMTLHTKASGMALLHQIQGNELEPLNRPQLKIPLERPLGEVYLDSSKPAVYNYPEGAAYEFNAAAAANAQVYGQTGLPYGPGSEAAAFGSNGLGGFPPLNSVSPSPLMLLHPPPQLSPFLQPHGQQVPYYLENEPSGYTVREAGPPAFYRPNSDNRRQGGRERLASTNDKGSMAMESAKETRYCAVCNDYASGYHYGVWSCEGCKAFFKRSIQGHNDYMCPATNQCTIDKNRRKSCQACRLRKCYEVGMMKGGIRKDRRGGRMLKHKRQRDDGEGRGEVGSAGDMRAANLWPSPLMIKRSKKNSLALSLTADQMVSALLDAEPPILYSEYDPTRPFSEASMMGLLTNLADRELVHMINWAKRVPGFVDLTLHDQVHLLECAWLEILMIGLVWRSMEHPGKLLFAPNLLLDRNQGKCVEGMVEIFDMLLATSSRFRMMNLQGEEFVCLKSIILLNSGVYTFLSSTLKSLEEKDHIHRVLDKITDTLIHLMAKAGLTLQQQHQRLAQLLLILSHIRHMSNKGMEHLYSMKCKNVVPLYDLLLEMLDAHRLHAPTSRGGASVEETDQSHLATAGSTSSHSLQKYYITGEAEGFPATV

Compound	outcome	AC50
OCC1CO1 (stereo not given)	inactive	
c1nc[nH]n1	inactive	
COC(N)=O	inactive	
Nc1cc2c3c(c1)C(c1ccccc1)=N[C@@H](NC(=O)c1cccnc1)C(=O)N3CC2	inactive	
CCC(C)(C)c1ccc(O)cc1		7.31 µM (active)
CCCCOCC1CO1 (stereo not given)		77.3 µM (active)
COCCOCCO	inactive	
CCOS(=O)(=O)OCC	inactive	
c1ccc(OP(Oc2ccccc2)Oc2ccccc2)cc1		76.8 µM (active)
CCCCc1ccc(O)cc1		26.1 µM (active)
O=c1ssc(Cl)c1Cl	inactive	
ClC(Cl)c1ccccc1	inactive	
CCCN(CCC)c1c([N+](=O)[O-])cc(C(C)C)cc1[N+](=O)[O-]		13.3 µM (active)
CCCCN(CCCC)SN(C)C(=O)Oc1cccc2c1OC(C)(C)C2	inactive	
O=C(O)CF	inactive	
CC(C)(C)OOC(C)(C)C	inactive	
Nc1ccc(Cl)cc1	inactive	
Cc1cccc(N)c1	inactive	

System: not listed separately
Assay: CCTE_Shafer_MEA_dev_firing_rate_mean: CCTE's Neural Network Formation Assay for Mean Firing Rate, Shafer Lab (AID 2284031);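 note: AUC of well mean spike rate recorded on DIV 5 7 9 and 12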;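 for AC50: curve fitted for loss of firing so AC50 reflects decreased mean firing rate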
Method in brief: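 Extracellular spike frequency, AUC over DIV 5–12 recordings, in rat cortical neuron MEA cultures dosed from plating; loss direction vs DMSO.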

Compound	outcome	AC50
OCC(F)(F)OC(F)(F)C(F)(F)OC(F)(F)C(F)(F)OC(F)(F)F	inactive	
O=P1(N(CCCl)CCCl)NCCCO1 (stereo not given)	inactive	
OCC(F)(F)OC(F)(F)C(F)(F)OC(F)(F)CO	inactive	
O=C(O)C(F)(F)OC(F)(F)C(F)(F)OC(F)(F)F	inactive	
CCOP(=S)(OCC)SCSCC	inactive	
O=S(=O)(c1ccc(O)cc1)c1ccc(O)cc1	inactive	
O=C(O)C(F)(F)C(F)(F)C(=O)O	inactive	
O=C(O)C(F)(OC(F)(F)C(F)(F)C(F)(F)F)C(F)(F)F (stereo not given)	inactive	
CCCCC(CC)COC(=O)c1c(Br)c(Br)c(Br)c(Br)c1C(=O)OCC(CC)CCCC (stereo not given)	inactive	
c1ccc(OP(Oc2ccccc2)Oc2ccccc2)cc1	inactive	
c1cc2c3c(cccc3c1)CC2	inactive	
OCC(F)(F)OC(F)(F)C(F)(F)OC(F)(F)C(F)(F)OC(F)(F)CO	inactive	
CO/N=C(/C(=O)OC)c1ccccc1COc1ccccc1C		1 µM (active)
O=C(O)C=CC(F)(C(F)(F)F)C(F)(F)F	inactive	
CC(C)(C)c1ccccc1OP(=O)(Oc1ccccc1)Oc1ccccc1	inactive	
C=CC(=O)OCC(F)(F)C(F)F	inactive	
O=C(O)C(F)(F)OC(F)(F)C(F)(F)OC(F)(F)C(=O)O	inactive	
O=P(Oc1ccccc1)(Oc1ccccc1)Oc1ccccc1	inactive	
CC(O)C(F)(F)C(F)(F)F (stereo not given)	inactive	

Source: PubChem BioAssay (EPA / NIEHS)
